# HepG2 viability: qHTS for Inhibitors of TGF-b: Cytotox Counterscreen; HepG2 CAGA-GFP viability, ATP luminescence, 18 h; Potency, µM (top dose mostly 46.1 µM), without a hit: at the top dose activity change, negative = cytotoxicity, most hits filed as cytotoxic; actives 0.76% (n = 410,000); AID 588856, 2011
#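 CellTiter-Glo luminescence gave cytotoxicity after 18 hours at 37 degrees C. The cells were HepG2 CAGA-GFP in 1% FBS DMEM, stimulated with 500 pg/mL TGF-beta after compound addition. %Activity was normalised to no-cell wells (complete cell-killing) and DMSO (no toxicity), and curves were fitted and classified.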
# ATXN2 expr inh: Primary qHTS for Inhibitors of ATXN expression; HEK-293 ATXN2-luciferase reporter, luminescence, 24 h; Potency, µM (titrated, usually from 57 µM), without a hit: top-dose activity change, negative = inhibition, hits mostly inhibitors; actives 0.72% (n = 360,000); also: % is scaled to controls: 0 for no effect and ±100 for the full control effect; nearly all actives have a fitted effect of over 55% in size
#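 ATXN2-luciferase reporter cells (luciferase flanked by upstream and downstream ATXN2 gene portions) were treated 24 h at 37 °C with compounds at up to 57 uM. SteadyGlo luminescence gave expression; GF-AFC fluorescence gave viability.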
# S2 tox: Viability Counterscreen for Primary qHTS for Inhibitors of ATXN expression; S2 cells (HEK-293 line with an ATXN2-luciferase reporter) viability, CellTiter-Fluor protease fluorescence, 24 h; Potency, µM (highest dose often 56.7 µM), most hits filed as cytotoxic; actives 0.49% (n = 400,000); also: nearly all actives have a fitted effect of over 40% in size
# HTT cytoprotect: qHTS Multiplex Assay to Identify Dual Action Probes in a Cell Model of Huntington: Cytoprotection (ATP); PC12 HTT-Q103 induced, cytoprotection, ATP luminescence, 40 h; AID 1471, 2008; actives 0.14% (n = 230,000); Potency, µM (doses to about 56.4 µM), for the others: cytoprotection (ATP increase), actives largely listed as activators; also: % of control where 0% means no effect; nearly all actives have a fitted effect of over 45% in size
#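 Huntington model: PC12 line, ecdysone-inducible HTTQ103 exon1–GFP, tebufenozide 100 nM. Test articles in a dose series. Endpoint luminescence from cellular ATP.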
# HTT aggregate: qHTS Multiplex Assay to Identify Dual Action Probes in a Cell Model of Huntington: Aggregate Formation (GFP); PC12 HttQ103-GFP aggregates, Acumen cytometry, 40 h; Potency, µM (doses to about 46.1 µM), for the others: at the top dose activity change, negative = inhibition, usual class: inhibitors; actives 1.1% (n = 220,000); also: % is scaled to controls: 0 for no effect and ±100 for the full control effect; nearly all actives have a fitted effect of over 60% in size
#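 Aggregate formation scored by laser-scanning cytometer (488 excitation, 500–530 emission) in lysed PC12 cells expressing Q103-GFP after 100 nM tebufenozide induction; library tested in dose series, with ATPLite reagent added in the multiplex.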
# TGFb inhibitor: qHTS for Inhibitors of TGF-b; AID 588855, 2011; HepG2 CAGA-GFP TGF-b/SMAD3 reporter, GFP fluorescence, 18 h; TGF-beta stimulated, 500 pg/mL final; Potency, µM (titrated, usually from 46.1 µM), inactives show top-dose activity, negative = inhibition, most hits filed as inhibitors; actives 1.2% (n = 410,000); also: % is scaled to controls: 0 for no effect and ±100 for the full control effect; nearly all actives have a fitted effect of over 65% in size
#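 Smad-responsive CAGA-GFP expression was quantified in HEPG2 cells exposed to compounds and 500 pg/mL final TGF-beta for 18 h at 37 degrees C; unstimulated wells defined full inhibition.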
# Active calls of the source: *; i = inactive; ? = inconclusive; . = no result given; [ ] = another dose, or the depositor's remark. In the library only some 2.8% were active in any assay of this set; here they are far more common. Calls follow the shape of the dose curve; as a rule, active = well fitted curve in the direction sought with a large enough effect; inconclusive = small, poorly fitted or top-dose-only effect, or another doubt; inactive = no such curve, though single readings can be large; an effect the other way counts as inactive or inconclusive. Potency is read from the fitted curve at half-maximal effect.
SMILES,HepG2 viability,ATXN2 expr inh,S2 tox,HTT cytoprotect,HTT aggregate,TGFb inhibitor
O=C(O)c1ccccc1C(=O)Nc1cccc([N+](=O)[O-])c1,6.4%,.,i,9.8%[10 µM],-17.3%[9.22 µM],15.7%
CCc1cc(C(=O)NNC(=S)NC(C)c2ccccc2)cs1 (stereo not drawn),7.0%,-20.5%,i,11.9%,17.8µM*,-23.8%
CCOC(=O)c1c(NC(C)=O)sc2c1CCC(C=O)=C2Sc1ccccc1,-46.3%,28.2µM*,.,34.7%,-30.3%,?
CCCCn1c2c(c(=N)c3c1CCC3)CCC2,3.8%,?,i,-27.7%[0.074 µM],?,?
Oc1ccc(Nc2nc3ccccc3nc2Nc2ccc(O)cc2)cc1,-50.3%,?,?,?,?,11.2µM*
COc1cc(SC#N)ccc1N=Cc1c(C)[nH]n(-c2ccc(C)c(C)c2)c1=O,8.91µM*,11.2µM*,12.6µM*,-3.4%[10 µM],11.8%,?
CC(C)Oc1ccc(F)cc1-c1cc(C(=O)NCc2cc(C(F)(F)F)cc(C(F)(F)F)c2)[nH]n1,-34.4%,0.0%,?,.,.,11.2µM*
CC(C)N1CCc2c(sc(NC(=O)c3cc(-c4cccs4)nc4ccccc34)c2C(N)=O)C1,17.8µM*,?,.,.,?,-22.7%
CCOC(=O)c1c(C)n(-c2ccccc2)c2ccc(OC(=O)c3ccccc3NC(=O)C(C)(C)C)cc12,22.4µM*,?,25.1µM*,.,.,?
N=c1ccn(Cc2ccccc2Cl)cc1,-13.5%,-19.8%,i,-43.5%,?,-30.0%
CC1C(=O)N(Cc2cn(Cc3ccco3)nn2)CCS(=O)(=O)N1Cc1ccc(-c2ccccc2Cl)cc1 (stereo not drawn),-31.5%,-11.5%,11.2µM*,.,.,?
COC(=O)C1=C(C(=O)OC)[C@@H]2N(Cc3ccccc3)c3ccccc3[C@@]23C[C@@H](C(=O)OC)N(S(=O)(=O)c2ccc([N+](=O)[O-])cc2)C3=N1,.,.,.,-14.6%[10 µM],.,.
CC(C)[C@H](NC(=O)CNC(=O)OC(C)(C)C)C(=O)N[C@H](C=O)C(C)C,.,.,.,27.4%,.,.
Cc1cccc2nc(CNC(=O)CN3Cc4cc(Cl)ccc4OC(C)C3)cn12 (stereo not drawn),.,.,i,.,.,.
N#CCCN(C(=O)CCl)c1cccc(Cl)c1,-104.1%,?,.,-115.8%,17.8µM*,?
Cc1ccccc1CN1Cc2cccc3c2[C@H](C=CC3)CC1=O,-4.2%,.,.,.,.,?
COc1ccccc1NS(=O)(=O)c1cccc(C(=O)N/N=C/c2ccc([N+](=O)[O-])o2)c1,-110.3%,?,?,.,.,7.08µM*
N#CC(C#N)=C1C=CC=CN1/C(=C\c1ccco1)C(=O)c1ccc(Cl)cc1,-11.8%,?,?,?,3.55µM*,?
FC(F)(F)c1ccccc1-c1nccc(-n2ccnc2)n1,.,.,.,-70.0%,.,.
C=C(C(=O)c1ccccc1)C(C)C(=C)C(=O)c1ccccc1,7.94µM*,28.2µM*,25.1µM*,37.4%[1.9 µM],33.0%[1.84 µM],?
CCOCC(O)CNc1ccccc1 (stereo not drawn),3.8%,5.3%,i,19.2%[10 µM],-5.2%,3.6%
CC(C)(C)NC(=O)C(c1ccc(-c2ccccc2)cc1)N(C[C@H]1CC[C@@H]([C@@H]2CC[C@H](CO)O2)O1)C(=O)c1ccc(-c2ccccc2)cc1 (stereo partly drawn),-2.2%,?,.,.,.,?
CCCCCCn1c2c(c(=N)c3c1CCC3)CCC2,-8.5%,8.91µM*,i,-16.9%[0.074 µM],1.78µM*,?
Cc1ncc2c(c1CNC(=O)c1ccc3c(c1)OCO3)CCN(C(=O)c1ccoc1)C2,.,.,i,.,.,.
O=c1c2ccccc2nc2n1C(CSCc1ccc(Cl)cc1)CS2 (stereo not drawn),-3.2%,-20.5%,i,-2.1%[10 µM],11.2µM*,?

# Screening data from PubChem.
